What all share (assay): NCI-60 one-dose screen, 48 h (100 = growth as untreated, 0 = no growth, -100 = all killed)
Holding throughout (conditions): 10 µM unless noted

In test [1] the test system is RPMI-8226 leukemia.
Test [2] deals with OVCAR-8 ovarian.
The test system of test [3] is OVCAR-5 ovarian.
The subject of test [4] is OVCAR-4 ovarian.
Test [5] relates to SK-OV-3 ovarian.
Test [6] relates to IGROV1 ovarian.
Test [7] concerns OVCAR-3 ovarian.
In test [8] the test system is HS 578T breast.
The test system of test [9] is NCI/ADR-RES ovarian.
Test [10] concerns T-47D breast.
Test [11] deals with BT-549 breast.
The subject of test [12] is MDA-MB-435 melanoma.
Test [13] concerns SW-620 colon.
Test [14] has as its system MCF7 breast.
In test [15] the test system is HCT-116 colon.
Test [16] deals with HCC-2998 colon.
Test [17] has as its system KM12 colon.

Structures are written as SMILES. The panel holds about 83,000 compounds, 20% with a hit somewhere; the sample as a whole holds those more often.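 Assay: single dose, 48 h. Readout: percent growth (0 = no net growth; negative = cell death). Active: <10.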 A number with no mark means an inactive call. Active and inactive are the calls of the source.

As for `COc1ccc(Cn2c(NCCCN(C)C)nc(=O)n(Cc3ccc(F)cc3)c2=O)cc1`, the growth in test [1] was 95.7%; in test [2], 98.9%; in [3], 109%; in [4], 93.1%; in [5], 86.3%; in test [6], 84.7%. The growth in test [7] was 87%; in [8], 93.3%; in test [9] it was 109%; in test [10], 83.4%; in [11], 92.5%; in [12] it was 102%. The growth in test [13] was 100%; in test [14] it was 87.9%; in [15] it was 93.8%; in test [16] it was 101%; in test [17], 99.8%.

For the compound `CCC(O)C(C)(C)C` (centres undefined), the growth in test [1] is 122%; in test [2] it was 103%; in test [3] it was 114%; in test [4] it was 118%; in test [5] it was 110%; in test [6] it was 112%. Moreover, the growth in [7] was 123%; in [8], 95.8%; in [9] it was 97.7%; in [10] it was 112%; in test [11], 108%; in test [12], 105%. Also, the growth in [13] is 101%; in [14] it was 113%; in test [15], 106%; in test [16] it was 106%; in [17], 113%.

For `O=C1/C(=C/c2ccc3cccc(Cl)c3n2)SC(=S)N1CCc1ccc(O)cc1`, the growth in test [1] is 82.2%; in test [2], 92.3%; in test [3], 106%; in [4], 96.6%; in [5], 93.2%; in test [6] it was 47%. Besides, the growth in test [7] was 75.7%; in test [8], 73.8%; in test [9], 93%; in test [10] it was 65.5%; in test [11], 95.2%; in test [12], 85.5%. Also, the growth in test [13] was 95%; in test [14] it was 86.3%; in [15], 99.2%; in [16] it was 118%; in test [17] it was 84.8%.

As to `O=C(Nc1ccc(Cl)cc1Cl)Nc1ccc(-c2cccnc2)cc1N1CCC(CO)CC1`, the growth in [1] is 9.15% (active); in test [2], 32.8%; in test [3], 48.5%; in test [4] it was 53.2%; in test [5] it was 4.28% (active); in test [6], 34.8%. Further, the growth in [7] is 24.9%; in test [8], 36.4%; in [9] it was 30.7%; in [10] it was 17.5%; in test [11], 66.6%; in test [12], 21.4%. For the same compound, the growth in test [13] was 17.6%; in test [14] it was 20%; in test [15], 18.1%; in test [16], 35.2%; in test [17] it was 25.3%.

On to `Cc1nn(-c2ccccc2)c2c1oc(=O)c1cc(Cl)ccc12`, for which the growth in [1] was 101%; in test [2] it was 101%; in test [3] it was 111%; in [4] it was 113%; in [5], 106%; in test [6], 86.5%. In addition, the growth is 85.8% in [7]; 175% in test [8]; 108% in test [9]; 105% in test [10]; 91% in test [11]; 106% in test [12]. For the same compound, the growth in test [13] was 106%; in test [14], 92.7%; in [15], 95.2%; in test [16] it was 102%; in test [17], 93.8%.

Turning to `O=C(NN(C(=O)c1ccccc1)c1cccs1)c1ccccc1`, the growth was 94.4% in test [1]; 120% in test [2]; 105% in test [3]; 106% in test [4]; 102% in [5]; 102% in test [6]. Moreover, the growth in test [7] is 115%; in [8], 104%; in [9], 103%; in test [10], 94.9%; in [11] it was 98%; in test [12], 124%. Further, the growth in [13] is 104%; in [14], 110%; in test [15], 93.7%; in [16], 103%; in test [17], 117%.

Turning to `Cc1cc([N+](=O)[O-])c(C)cc1C(=O)O`, the growth in test [1] is 115%; in test [2], 103%; in test [3], 93.7%; in test [4], 111%; in [5] it was 99.2%; in [6], 110%. Further, the growth is 106% in [7]; 107% in [8]; 103% in test [9]; 83.5% in test [10]; 92.5% in [11]; 102% in test [12]. The growth in test [13] is 108%; in test [14], 97.6%; in test [15] it was 102%; in test [16], 109%; in test [17], 102%.

The values above are taken from PubChem BioAssay (NCI).
